Data on 27 compounds can be found in PubChem BioAssay AID602429 (Sanford-Burnham Center for Chemical Genomics, 2012).

Out of some 360,000 compounds screened, about 1,200 (0.33%) were called active. What follows is part of a selection rich in actives, with near analogues and random picks from the rest. Values without a mark were called inactive. Rule as the data show it: active = inhibition above about 37%; inactive = the rest.

Sequence of Small ubiquitin-related modifier 1 (Homo sapiens) (P63165 whole entry, looked up): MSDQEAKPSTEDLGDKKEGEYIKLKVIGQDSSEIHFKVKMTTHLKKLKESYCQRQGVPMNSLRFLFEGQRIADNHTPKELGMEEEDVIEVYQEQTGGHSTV

This experiment has as its target Small ubiquitin-related modifier 1 (Homo sapiens) (UniProt P63165). In words: SUMO1 binding to interaction partners, disruption – biochemical, uHTS, primary screen (AID 602429). The conditions noted are these: SUMO1 binding to a labelled peptide, TR-FRET, 1 h; at 20 µM; active compounds read high. (TR-FRET usually uses a lanthanide donor and a delayed reading to cut background.)
By inhibition is commonly meant the drop in the measured response relative to a control, in per cent. Regarding `CCOC(=O)Cn1c2c(c(-c3ccccc3OC)cc1=O)CCCC2`, the inhibition is -0.83%.

Consider `O=C(O)C(c1ccccc1)N1C(=O)/C(=C\c2ccc(-c3cccc(Cl)c3)o2)SC1=S` (configuration not stated), for which the inhibition was 75.9% (active). As to `COc1ccc(OCc2nnc3n2N=C(c2ccccc2)C(CC(=O)O)S3)cc1` (configuration not stated), the inhibition is 10.5%. With `CN1C(=O)c2ccccc2C(C(=O)NCCCN2CCCC2)C1c1c[nH]c2ccccc12` (configuration not stated) the figure was 3%; with `CCn1ncc(Br)c1C(=O)Nc1cc(C)ccc1F`, 1.78%; with `COCCNC(=O)c1ccc2nc(Cc3ccc(OC)c(OC)c3)oc2c1`, 0.593%.

Take `C=C1c2c(Cl)ccc(O)c2C(O)=C2C(=O)[C@]3(O)C(O)=C(C(N)=O)C(=O)[C@@H](N(C)C)[C@@H]3[C@@H](O)C12` (some centres not stated): the inhibition is 62.7% (active).

Consider `Cc1ccc(NC(=O)Cn2cccc2C2=NC(c3ccccc3)CO2)c(C)c1` (configuration not stated), for which the inhibition was -4.14%. The value for `O=C(O)c1ccc(S(=O)(=O)c2ccccc2)s1` was 2.5%. As for `COc1ccccc1CNS(=O)(=O)c1cc(C(=O)NCc2ccccn2)c(Cl)cc1Cl`, the inhibition was -1.08%. With `O=C(N/N=C/c1ccco1)c1ccc(C(=O)N/N=C/c2ccco2)o1` the figure was 36.6% (active). For `Nc1c(Cl)cc(S(N)(=O)=O)cc1S(N)(=O)=O`, the inhibition was -2.85%.

Regarding `COc1ccc(Br)cc1/C=N/Nc1ccc(S(=O)(=O)Nc2ccccc2C(=O)O)cc1[N+](=O)[O-]`, the inhibition is 108% (active).

For `Cc1cc(C)cc(OCC(=O)Nc2cc(NC(=O)COc3cc(C)cc(C)c3)cc(C(=O)O)c2)c1`, the inhibition was 13.4%. With `COc1ccc(CCNC(=O)C(=O)Nc2ccc3nc4n(c(=O)c3c2)CCCCC4)cc1OC` the figure was -4.72%. With `CSc1cc(C)n(-c2ccccc2C)c(=S)c1C(C)=O` the figure was -3.72%. For `Cc1nnc(SCC(=O)Nc2ccc(S(=O)(=O)Nc3ccc(Cl)nn3)cc2)s1`, the inhibition is 25.2%. With `COc1ccc(NC(=O)CN(C)C(=O)c2cc(C3CC3)nn2-c2ccccc2)cc1` the figure was -1.85%; with `O=C(NC1CCCCC1)c1ccc(CNc2c(N3CCOCC3)c(=O)c2=O)cc1`, -0.641%. The value for `O=C(NCc1ccccc1)C(c1ccc(F)cc1)N1CCN(C(=O)C2CCCO2)CC1` (configuration not stated) was -1.69%.

Turning to `Cc1ccccc1C(=O)Nc1cccc(-c2nnc(SCC(=O)O)n2C)c1`, the inhibition is 3.31%. Turning to `COc1ccc(-c2nnc(SC(C)C(=O)NC3CC3)o2)cc1` (configuration not stated), the inhibition is 1.98%.

For the compound `CCCc1nc(-c2cc3cc(C)ccc3[nH]c2=O)no1`, the inhibition is -3.17%. The value for `CC1(C)CC(=O)C=C(c2ccc(COC(=O)c3cc(F)cc(F)c3)cc2)C1=O` was -22.7%; that for `OC(COc1ccccc1)CN1CCN(c2cccc(Cl)c2)CC1` (configuration not stated) was 49.6% (active). The value for `O=C(c1cc(-c2ccco2)nc2ccccc12)N(Cc1nnc(-c2ccc(Cl)cc2)o1)C1CC1` was 5.63%. With `CCOc1cc(-c2conc2N)cc(OCC)c1OCC` the figure was 1.02%.
